11 compounds from PubChem BioAssay (NCATS) can be followed below.

Results filed as inconclusive are left out. Where a call stands in place of a potency, no number is given. The source made the active and inactive calls. Calls follow the shape of the dose curve; as a rule, active = well fitted cell-killing curve with a large enough effect; inconclusive = small, poorly fitted or top-dose-only effect; inactive = no such curve, though single readings can be large or run the other way.
Potency is read from the fitted curve at half-maximal effect.

A short description of this experiment: qHTS of pediatric cancer cell lines to identify multiple opportunities for drug repurposing: Primary screen for Saos-2 cells (AID 1347097). Also: nearly all actives have a fitted effect of over 40% in size. Particulars: Saos-2 viability, CellTiter-Glo ATP luminescence, 48 h; series mostly up to 46 µM. In a few lines: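 Cells plated at 500-1,000/well in growth medium, compounds added after 5 h. MIPE tested at 11 points (from 0.78 nM), NPC at 8 points (from 0.59 nM). CellTiter-Glo luminescence after 48 h; concentration-response curves from primary screen.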
(In qHTS, concentration-response curves come from the screen itself.)
With `CCCN1CCO[C@@H]2c3cc(O)ccc3OC[C@@H]21`, the Potency entry was “inactive”.

`Cc1c(N)nc([C@H](CC(N)=O)NC[C@@H](N)C(N)=O)nc1C(=O)N[C@H](C(=O)N[C@@H](C)[C@H](O)[C@@H](C)C(=O)N[C@@H](C(=O)NCCc1nc(-c2nc(C(=O)NCCC[S+](C)C)cs2)cs1)[C@@H](C)O)C(O[C@H]1O[C@H](CO)[C@H](O)[C@@H](O)[C@@H]1O[C@H]1O[C@H](CO)[C@@H](O)[C@H](OC(N)=O)[C@H]1O)c1cnc[nH]1` (stereo partly specified): the Potency is 1.66 µM (active). Take `C#C[C@]1(O)C=C[C@@H]2[C@@H]3CCC4=CC(=O)CC[C@@H]4[C@H]3CC[C@@]21CC`: the Potency result was “inactive”. Then `C[C@@H]1CC[C@H]2[C@@H](C)C(=O)O[C@@H]3O[C@@]4(C)CC[C@H]1[C@]32OO4`, with “inactive”; and `CCCCOC(=O)c1ccccc1C(=O)OCc1ccccc1`, with “inactive”. Turning to `Oc1ccc2c3c1O[C@H]1c4[nH]c5c(c4C[C@@]4(O)[C@@H](C2)N(CC2CC2)CC[C@]314)C[C@@]1(O)[C@H]2Cc3ccc(O)c4c3[C@@]1(CCN2CC1CC1)[C@H]5O4`, the Potency entry is “inactive”. In the case of `ClC1=C(Cl)[C@]2(Cl)[C@@H]3[C@@H]4C[C@@H]([C@H]5O[C@@H]45)[C@@H]3[C@@]1(Cl)C2(Cl)Cl`, the Potency was 38.6 µM (active).

For the compound `CCCCCCCCCC(CC)c1ccc(S(=O)(=O)O)cc1` (stereo unspecified), the Potency was 30.6 µM (active). With `CCC(=O)O[C@@H]1C=C2CCC3C(CCC4(C)C3CC[C@@H]4OC(=O)CC)C2CC1` (stereo partly specified), the Potency entry is “inactive”. In the case of `Nc1ccc(N=Nc2ccccc2)cc1`, the Potency result was “inactive”. Under `CCCCCC[C@H]1C(=O)O[C@H](C)[C@H](NC(=O)c2cccc(NC=O)c2O)C(=O)O[C@@H](C)[C@@H]1OC(=O)CC(C)C` stands 11.8 µM (active).
